From PubChem BioAssay (NCI)
Several values for one entry are separate records, joined by “and”; a condition that tells them apart may be missing. Equal entries are not always repeated. The panel holds about 83,000 compounds, 20% with a hit somewhere; the sample as a whole holds those more often.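 Percent growth is the endpoint: 0 to 100 indicates growth inhibition (40 means 60% inhibition), 0 means no net growth, and negative values indicate cell death.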 Values without a mark were called inactive. Activity calls are given as the source filed them.

system: SK-MEL-28 melanoma; assay: NCI-60 one-dose screen, 48 h (100 = growth as untreated, 0 = no growth, -100 = all killed); settings: 10 µM unless noted
Method: Growth inhibition of the SK-MEL-28 human tumor cell line is measured as a screen for anti-cancer activity. Cells are grown in 96 well plates and exposed to the test compound for 48 hours. Compounds are tested at a single concentration, which is 10^-5 M for most compounds. The reported endpoint is percent growth (GI% or GIPRCNT), where numbers from 0 - 100% represent growth inhibition, and numbers from -100% - 0 represent cell death. For example, a value of 40 represents 60% growth inhibition. A value of 0 means no net growth occurred over the course of the experiment. A value of -40 indicates 40% of cells at the beginning of the experiment died by the end of the experiment. A value of -100 means all cells are dead at the end of the experiment.
NCI-60 Human Tumor Cell Lines Screen was performed using the standard one-dose NCI protocol, which is described in more detail at https://dtp.cancer.gov/discovery_development/nci-60/default.htm.
Compounds with GIPRCNT values below 10 were considered active. Activity score was based on GIPRCNT using the following formula: […]
Score is 0 for GIPRCNT values of 100 or above, 50 for GIPRCNT values of 0, and 100 for GIPRCNT values of -100.

Row | SMILES | growth
1 | O=C1C=CC(=O)N1c1ccc2ccccc2c1 | 110% and 116%
2 | O=C(/C=C/c1ccccc1)c1cccs1 | 111% and 105%
3 | CCCCCCCCCCCCCCCC[N+](C)(C)CCN(Cc1ccc(OC)cc1)c1ncccn1 | 33.3% and 52.9%
4 | CC1=C2[C@@H](CC1)[C@]1(C)O[C@@](C3CC3)(C[C@H]1OC(=O)CO)[C@H]2OC(=O)/C=C/c1ccccc1 | 107%
5 | CN(C)CCCn1c2nc(=O)[nH]c(=O)c-2nc2cc(Cl)c(Cl)cc21 | 106%
6 | Nc1nc(CSc2n[nH]c(N)n2)nc(Nc2ccccc2)n1 | 100%
7 | C=C1C(=O)O[C@H]2[C@H]1CC/C(COC(=O)NCCCCNC(=O)OC/C1=C/CC[C@@]3(C)O[C@H]3[C@H]3OC(=O)C(=C)[C@@H]3CC1)=C\CC[C@@]1(C)O[C@@H]21 | -10.1% (active)
8 | COc1ccc(-c2[nH]c3ccccc3c2-c2ccc(OC)cc2)cc1 | 51.4%
9 | CN1CCN(Cc2ccc(NC(=O)c3cccc(C#Cc4c(N)ncc5ccc(F)cc45)c3)cc2C(F)(F)F)CC1 | -90.2% (active)
10 | CCCCC1=C(Br)C(=O)c2nc(C)ccc2C1=O | 105%
11 | Cn1cc2c(=O)nc3c(-c4nc5ccccc5[nH]4)n[nH]n3c2n1 | 82.5%
12 | COC1/C=C/OC2(C)Oc3c(C)c(O)c4c(O)c(c(C=NOC(c5ccccc5)c5ccccc5)c(O)c4c3C2=O)NC(=O)/C(C)=C/C=C/C(C)C(O)C(C)C(O)C(C)C(OC(C)=O)C1C (stereo not given) | -7.28% (active)
13 | CC1(C)C(N)=Nc2cc(OCCCN3Cc4ccc(OCCc5cn(CC(=O)N6CCC(CCN7CCCC7)CC6)nn5)cc4C3)c(OCC3CC3)cc21 | 108%
14 | N=C(N)c1ccc(-c2ccc(-c3ccc(Cl)c(Cl)c3)s2)cc1 | 107%
15 | Cc1cc2nc(C(Cl)Cl)nc(-c3ccc(Cl)cc3)n2n1 | 18.5%
16 | Cn1cc(-c2csc(-c3cn(CCOC(N)=O)c4ccccc34)n2)c2cccnc21 | 92.5%
17 | Cc1ccc(-c2nc3nc(-c4ccc(Br)cc4)nc(N4CCCNCC4)c3o2)cc1 | 103%
18 | FC(F)(F)Sc1ccc(/C=C/c2cc(/C=C/c3ccc(SC(F)(F)F)cc3)n(-c3ccccc3)n2)cc1 | 109%
19 | CCOC(=O)C1=C(C)NC(=O)NC1c1c(Cl)n(-c2ccccc2)c2ccccc12 (stereo not given) | 94.1%
20 | Cc1ccc2nc3ccccc3c(NCc3ccc(Cl)cc3)c2c1 | 75.5%

Row | SMILES | growth
21 | CC(Sc1ccccc1)C(=O)O (stereo not given) | 106%
22 | CC(=O)OC[C@]12CCC(C)(C)C=C1[C@H]1CC[C@@H]3[C@@]4(C)CCCNC(C)(C)[C@@H]4CC[C@@]3(C)[C@]1(C)CC2 | 59.1%
23 | NS(=O)(=O)c1ccc(C(=O)N=Nc2c(O)[nH]c3c(F)cccc23)cc1 | 105%
24 | O=C1c2cc3c(cc2-c2c1c1ccc(Cl)cc1c(=O)n2CCCn1ccnc1)OCO3 | 15.5%
25 | CC[C@]12CN3CCc4c([nH]c5ccccc45)[C@@](C(=O)OC)(c4cc5c(cc4OC)N(C)[C@H]4[C@@](O)(C(=O)OC)[C@H](OC(C)=O)[C@]6(CC)C=CCN7CC[C@]54[C@@H]76)CC(C3)[C@H]1O2 (stereo not given in full) | 60.2%
26 | c1ccc(Cc2cccc[n+]2C(c2ccccc2)c2ccccc2)cc1 | 41.6%
27 | ON=C1CCCCCCCC1 | 105% and 113%
28 | Cc1c(C(C)(C)O)cn2ncnc(Oc3ccc(NC(=O)Nc4ccc(Cl)c(C(F)(F)F)c4)cc3)c12 | 53.1%
29 | CN(C)c1ccc2nc3ccc(=O)cc-3sc2c1 | 77.6% and 63%
30 | Cn1cc(C2=C(c3cccc4ccccc34)C(=O)NC2=O)c2cc(Br)ccc21 | 111%
31 | CCOc1ccccc1NC(=O)c1cc2ccccc2cc1O | 87.7%
32 | O=C1CCCCN1CCCCC#Cc1cccc(C#Cc2cccnc2)c1 | 107%
33 | COCCn1cc(-c2nc(-c3cn(CCOC)c4ncccc34)cs2)c2ccccc21 | 105%
34 | CC[C@H](C)[C@H](NC(=O)[C@H](CCCCN)NC(=O)[C@H](CCCCN)NC(=O)[C@@H](NC(=O)[C@@H](NC(=O)[C@@H](N)Cc1cnc[nH]1)[C@@H](C)CC)[C@@H](C)CC)C(=O)N[C@@H](CCCNC(=N)N)C(=O)N[C@H](C(=O)N[C@@H](Cc1c[nH]c2ccccc12)C(=O)N[C@@H](Cc1ccc(O)cc1)C(=O)N[C@@H](CCCNC(=N)N)C(=O)N[C@@H](CCCCN)C(=O)N[C@@H](C)C(=O)N[C@@H](Cc1c[nH]c2ccccc12)C(=O)N[C@@H](Cc1cnc[nH]1)C(=O)N[C@H](C(=O)N[C@@H](CC(C)C)C(=O)NCC(=O)N[C@@H](CCCCN)C(=O)N[C@H](C(N)=O)C(C)C)C(C)C)[C@@H](C)O | 18.9%
35 | C=C1CCC2C3(C)COC(c4ccc(NC(C)=O)cc4)OC3CCC2(C)C1C/C=C1/C(=O)OCC1O (stereo not given) | 88.6%
36 | COc1cc(-c2[nH]ncc2Nc2ccc(Cl)cc2)cc(OC)c1OC | 82.1%
37 | O=C(CCl)N(O)c1ccc(/C=C/c2ccccc2)cc1 | 107% and 112%
38 | CCCCn1c(C(=O)c2c[nH]c3ccccc23)n[nH]c1=S | 117%
39 | COc1cc(OC)cc(-c2ccc(-c3ccc(C(=N)N)cn3)s2)c1 | 109%
40 | COc1ccc(/C=N/NC(=O)CN2CCN(c3cc4c(cc3F)c(=O)c(C(=O)O)cn4C3CC3)CC2)cc1O | 109%
